Unmarked numbers belong to inactive results. Records with an inconclusive call do not appear. A call without a number means that no potency is given here. Activity calls are given as the source filed them. Unless noted, the call rests on the fitted dose curve.
Experiments:
[1] = Nuclear factor erythroid 2-related factor 2/antioxidant responsive element (Nrf2/ARE) small molecule agonists: qHTS cell viability counter screen in human keratinocytes (AID 1919968; active means well fitted curve in the direction sought with a large enough effect in the repeat runs; an effect the other way counts as inactive or inconclusive; further: nearly all actives have a fitted effect of over 55% in size; further: potency means the concentration at half of the fitted maximal effect)
Summary of the method: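 Cytotoxicity was multiplexed with the Nrf2/ARE luciferase assay in the same wells. Stably transfected HaCaT keratinocytes were treated with test compounds for 23 h at 37 C. Cell viability was then measured by CellTiter-Fluor fluorescence.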

[2] = Nuclear factor erythroid 2-related factor 2/antioxidant responsive element (Nrf2/ARE) small molecule agonists: luciferase reporter gene qHTS assay in human keratinocytes (AID 1919969); further: nearly all actives have a fitted effect of over 35% in size; further: potency means the concentration at half of the fitted maximal effect
[3] = molecular target: Gonadotropin-releasing hormone receptor (Homo sapiens) (UniProt P30968); test: Human gonadotropin-releasing hormone receptor (GnRHR) small molecule agonists, calcium flux assay in GnRHR-HEK293 cells (AID 1920063); further: nearly all actives have a fitted effect of over 35% in size
Sequence of Gonadotropin-releasing hormone receptor (Homo sapiens) (P30968 whole entry, looked up): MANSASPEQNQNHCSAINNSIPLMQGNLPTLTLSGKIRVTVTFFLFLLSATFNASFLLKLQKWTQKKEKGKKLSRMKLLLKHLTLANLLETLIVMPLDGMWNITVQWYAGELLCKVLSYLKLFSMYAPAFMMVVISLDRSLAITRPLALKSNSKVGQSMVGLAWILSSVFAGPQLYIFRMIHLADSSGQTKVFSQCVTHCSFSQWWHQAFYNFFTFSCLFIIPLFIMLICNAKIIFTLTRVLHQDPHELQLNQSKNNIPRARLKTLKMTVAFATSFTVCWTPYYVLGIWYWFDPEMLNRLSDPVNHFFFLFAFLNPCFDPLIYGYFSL
Summary of the method: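 Agonist activity was measured as intracellular calcium flux in HEK293 cells engineered to stably express human GnRHR. After dye loading for 1 hour at 37 C, compounds in DMSO were added and fluorescence was followed for 3 minutes.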

[4] = molecular target: KiSS-1 receptor (Homo sapiens) (UniProt Q969F8); test: Human kisspeptin (KISS1R) small molecule agonists, calcium flux assay in KISS1R-HEK293 cells (AID 1920064; active means well fitted curve in the direction sought with a large enough effect in the repeat runs; an effect the other way counts as inactive or inconclusive)
Sequence of KiSS-1 receptor (Homo sapiens) (Q969F8 whole entry, looked up): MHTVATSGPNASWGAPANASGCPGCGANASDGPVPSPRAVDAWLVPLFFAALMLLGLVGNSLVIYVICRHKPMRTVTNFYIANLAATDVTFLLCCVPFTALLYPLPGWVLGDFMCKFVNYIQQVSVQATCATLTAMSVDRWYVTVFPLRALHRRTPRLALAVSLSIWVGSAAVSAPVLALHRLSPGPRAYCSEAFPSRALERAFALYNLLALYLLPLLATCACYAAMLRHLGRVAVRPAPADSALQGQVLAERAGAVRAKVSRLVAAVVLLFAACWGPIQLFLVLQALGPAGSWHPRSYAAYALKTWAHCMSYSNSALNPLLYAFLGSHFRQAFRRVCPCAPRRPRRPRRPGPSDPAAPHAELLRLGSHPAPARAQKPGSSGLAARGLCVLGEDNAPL
Summary of the method: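 Agonist activity is monitored as intracellular calcium rise in engineered HEK293 cells carrying human KISS1R. Cells are dye-loaded for 1 h at 37 C before compound addition, and fluorescence is recorded for 3 min.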

[5] = G protein-coupled receptor (GPCR) small molecule agonists, calcium flux assay: HEK293 wild type cell line counter screen (AID 1920065)
Summary of the method: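 Seed cells, incubate 18 h (37 C, 5% CO2); add calcium dye, 1 h at 37 C; pin-transfer compounds, ATP control or DMSO; read fluorescence 480/540 nm each second for 3 min.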

[6] = p53 small molecule agonists, cell-based qHTS assay with human liver microsomes (AID 1963577);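 further: p53 response element beta-lactamase reporter cells with liver microsomes plus NADPH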
Summary of the method: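 Fluorescence of the beta-lactamase reporter in p53RE-bla cells, detected with LiveBLAzer substrate (2 h, room temperature, dark), served as the read-out after 16 h compound exposure at 37 C with human liver microsomes and NADPH, each 0.5 mg/mL final.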

[7] = p53 small molecule agonists, cell-based qHTS assay with human liver microsomes: qHTS cell viability counter screen (AID 1963579); further: nearly all actives have a fitted effect of over 45% in size
Summary of the method: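 Cytotoxicity counter screen: p53RE-bla, 4,000 cells/well; 5 h settle, 37 C/5% CO2; cpd + HLM 0.5 mg/mL + NADPH 0.5 mg/mL (final); 16 h, 37 C; CellTiter-Glo, 30 min RT, luminescence.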

[8] = p53 small molecule agonists, cell-based qHTS assay with rat liver microsomes: qHTS cell viability counter screen (AID 1963580); further: nearly all actives have a fitted effect of over 45% in size
Summary of the method: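 After the beta-lactamase ratio was read, CellTiter-Glo was added to the same wells and luminescence measured at 30 min; cells had been treated 16 h at 37 C with compounds, rat liver microsomes and NADPH (0.5 mg/mL final each).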

[9] = p53 small molecule agonists, cell-based qHTS assay: qHTS cell viability counter screen (AID 1963581); further: nearly all actives have a fitted effect of over 45% in size
Summary of the method: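 Viability was counter-screened in parallel with the p53 agonist reporter by measuring intracellular ATP luminescence in the same HCT-116 p53RE-bla wells after 16 h compound treatment at 37 C.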

[10] = molecular target: 5-hydroxytryptamine receptor 2A (Homo sapiens) (UniProt P28223); test: 5-hydroxytryptamine receptor 2A (HTR2A) small molecule antagonists, cell-based qHTS assay (AID 1963586); further: nearly all actives have a fitted effect of over 45% in size; further: potency means the concentration at half of the fitted maximal effect
Sequence of 5-hydroxytryptamine receptor 2A (Homo sapiens) (P28223 whole entry, looked up): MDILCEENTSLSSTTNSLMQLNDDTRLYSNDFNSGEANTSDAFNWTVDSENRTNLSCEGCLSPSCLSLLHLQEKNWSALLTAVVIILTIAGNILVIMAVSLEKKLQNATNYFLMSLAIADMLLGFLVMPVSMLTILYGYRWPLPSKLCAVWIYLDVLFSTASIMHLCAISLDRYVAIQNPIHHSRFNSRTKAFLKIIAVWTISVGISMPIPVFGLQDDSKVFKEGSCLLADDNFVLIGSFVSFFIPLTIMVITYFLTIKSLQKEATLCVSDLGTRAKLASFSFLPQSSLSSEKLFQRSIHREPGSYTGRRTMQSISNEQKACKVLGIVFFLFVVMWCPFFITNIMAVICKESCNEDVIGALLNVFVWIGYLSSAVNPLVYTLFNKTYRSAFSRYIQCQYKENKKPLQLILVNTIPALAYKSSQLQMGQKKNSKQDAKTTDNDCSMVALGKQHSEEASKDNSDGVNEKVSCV
Summary of the method: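 CHO cells stably expressing human HTR2A were plated for 18 h at 37 C, then loaded with calcium dye for 1 h. Compounds were preincubated 5 min at room temperature before DOI (4 nM solution) was added. Kinetic fluorescence was read for 3 min.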

[11] = molecular target: 5-hydroxytryptamine receptor 2A (Homo sapiens) (UniProt P28223); test: 5-hydroxytryptamine receptor 2A (HTR2A) small molecule agonists, cell-based qHTS assay (AID 1963587); further: nearly all actives have a fitted effect of over 30% in size
Summary of the method: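 CHO cells stably expressing human HTR2A, plated 18 h, loaded with calcium dye 1 h at 37 C. Agonist mode: compounds added and intracellular calcium fluorescence recorded kinetically for 2 min at 1 sec intervals.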

[12] = molecular target: Muscarinic acetylcholine receptor M1 (Homo sapiens) (UniProt P11229); test: Cholinergic receptor muscarinic 1 (CHRM1) small molecule antagonists, cell-based qHTS assay (AID 1963588); further: nearly all actives have a fitted effect of over 40% in size; further: potency means the concentration at half of the fitted maximal effect
Sequence of Muscarinic acetylcholine receptor M1 (Homo sapiens) (P11229 whole entry, looked up): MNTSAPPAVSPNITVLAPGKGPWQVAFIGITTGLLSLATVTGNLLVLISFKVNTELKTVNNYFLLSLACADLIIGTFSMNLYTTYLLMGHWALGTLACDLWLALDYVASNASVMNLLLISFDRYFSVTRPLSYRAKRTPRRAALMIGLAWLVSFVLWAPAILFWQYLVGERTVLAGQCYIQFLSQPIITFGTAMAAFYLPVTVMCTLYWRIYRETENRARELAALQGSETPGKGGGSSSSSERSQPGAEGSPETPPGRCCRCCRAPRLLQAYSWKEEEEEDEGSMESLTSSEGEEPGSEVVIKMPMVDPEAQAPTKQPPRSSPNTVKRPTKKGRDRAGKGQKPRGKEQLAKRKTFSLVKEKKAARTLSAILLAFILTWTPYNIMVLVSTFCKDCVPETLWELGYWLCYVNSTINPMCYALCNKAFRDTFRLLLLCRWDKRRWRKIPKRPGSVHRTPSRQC
Summary of the method: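 Compounds were tested at 15 concentrations in three independent runs. Dye-loaded CHRM1-CHO cells were exposed 5 min at room temperature before stimulation by acetylcholine added at 50nM. Intracellular calcium was read kinetically on FDSS for 3 min.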

[13] = molecular target: Muscarinic acetylcholine receptor M1 (Homo sapiens) (UniProt P11229); test: Cholinergic receptor muscarinic 1 (CHRM1) small molecule agonists, cell-based qHTS assay (AID 1963589); further: nearly all actives have a fitted effect of over 35% in size
Summary of the method: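 Cells were plated and incubated 18 h at 37 C/5% CO2, loaded with calcium dye for 1 h at 37 C, then treated with compounds in DMSO. Fluorescence was recorded kinetically at 1 sec intervals.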

[14] = cAMP Responsive Elements (CRE) small molecule antagonists, cell-based qHTS assay (AID 1963591; active means well fitted inhibition curve with a large enough effect in the signal ratio in the repeat runs, not every such curve was filed as active; the % refers to the signal ratio)
Summary of the method: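 Cells (CRE-bla HEK 293T, DMEM with 10% dialyzed FBS and 25 mM HEPES) are seeded and incubated 18 h. Compounds are added with NKH477 agonist at 0.25 uM final for 3 h, then FRET substrate for 2 h.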

[15] = molecular target: Beta-2 adrenergic receptor (Homo sapiens) (UniProt P07550); test: Adrenergic beta2 receptor (ADRB2) small molecule antagonists, cell-based qHTS assay (AID 1963592); further: series mostly up to about 92 µM; nearly all actives have a fitted effect of over 50% in size
Sequence of Beta-2 adrenergic receptor (Homo sapiens) (P07550 whole entry, looked up): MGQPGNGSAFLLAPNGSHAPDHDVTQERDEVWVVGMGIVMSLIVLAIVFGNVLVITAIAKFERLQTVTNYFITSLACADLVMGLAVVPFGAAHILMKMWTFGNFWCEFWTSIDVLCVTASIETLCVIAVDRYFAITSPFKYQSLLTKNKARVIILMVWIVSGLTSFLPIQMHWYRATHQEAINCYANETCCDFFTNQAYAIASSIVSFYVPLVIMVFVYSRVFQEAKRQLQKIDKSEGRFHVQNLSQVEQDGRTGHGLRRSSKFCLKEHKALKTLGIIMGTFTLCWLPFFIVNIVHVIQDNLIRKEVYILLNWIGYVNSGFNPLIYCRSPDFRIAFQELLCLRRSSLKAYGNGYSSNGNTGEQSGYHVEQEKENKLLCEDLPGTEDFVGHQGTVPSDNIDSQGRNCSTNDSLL
Summary of the method: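 Assay format: CHO-ADRB2 cells, 18-20hr seeding at 37C/5% CO2, then compound plus 1nM isoproterenol agonist mix for 0.5hr RT. Homogeneous time-resolved fluorescence cAMP detection after 1hr, expressed as 665/615 nm ratio.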

[16] = molecular target: D(2) dopamine receptor (Homo sapiens) (UniProt P14416); test: Dopamine D2 receptor (DRD2) small molecule agonists, cell-based qHTS assay (AID 1963594); further: nearly all actives have a fitted effect of over 35% in size
Sequence of D(2) dopamine receptor (Homo sapiens) (P14416 whole entry, looked up): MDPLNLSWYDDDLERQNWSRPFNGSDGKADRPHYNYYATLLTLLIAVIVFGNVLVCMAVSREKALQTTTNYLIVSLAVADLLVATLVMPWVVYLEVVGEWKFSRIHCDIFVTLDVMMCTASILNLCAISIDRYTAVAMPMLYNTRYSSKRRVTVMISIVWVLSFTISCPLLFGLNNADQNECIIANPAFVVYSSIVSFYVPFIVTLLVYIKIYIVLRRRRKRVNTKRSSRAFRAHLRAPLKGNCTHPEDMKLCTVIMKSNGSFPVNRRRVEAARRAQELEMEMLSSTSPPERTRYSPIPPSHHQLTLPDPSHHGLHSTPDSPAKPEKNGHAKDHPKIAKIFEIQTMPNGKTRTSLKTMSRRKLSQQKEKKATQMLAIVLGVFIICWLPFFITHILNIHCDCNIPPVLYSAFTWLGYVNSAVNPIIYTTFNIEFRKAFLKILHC
Summary of the method: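 HEK293 cells stably expressing human DRD2, pre-treated with PDE inhibitor Ro20-1724 (0.1 mM final) and compound 10 min at room temperature, then stimulated with NKH477 (200nM […]) for 30 min. cAMP read by HTRF (665/620 nm).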

[17] = molecular target: D(2) dopamine receptor (Homo sapiens) (UniProt P14416); test: Dopamine D2 receptor (DRD2) small molecule antagonists, cell-based qHTS assay (AID 1963595; active means well fitted inhibition curve with a large enough effect in the signal ratio in the repeat runs, with a control signal flat; the % refers to the signal ratio; further: potency means the concentration at half of the fitted maximal effect)
Summary of the method: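 In this cell-based antagonist screen, compounds act for 10 min at room temperature before a 30 min challenge with 12 nM quinpirole and 200 nM NKH477. cAMP is quantified by HTRF competition in DRD2-HEK293 cells containing 0.1 mM Ro20-1724.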

[18] = p53 small molecule agonists, cell-based qHTS assay (AID 1963582; active means well fitted activation curve with a large enough effect in the signal ratio in the repeat runs, not every such curve was filed as active; the % refers to the signal ratio)
Summary of the method: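 Cells carrying a p53-responsive bla reporter are treated with test compounds for 16 h at 37 C; beta-lactamase activity is then detected with LiveBLAzer B/G FRET substrate after 2 h at room temperature.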

[19] = cAMP Responsive Elements (CRE) small molecule agonists, cell-based qHTS assay (AID 1963590)
Summary of the method: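 Cells carrying a CRE-driven beta-lactamase reporter (HEK 293T) are seeded, incubated overnight (18 h), and treated with test compounds for 3 h at 37 C; reporter activity is then detected with a FRET substrate after 2 h at room temperature.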

Row | SMILES | Potency [1] | Potency [2] | Potency [3] | outcome [4] | outcome [5] | Potency [6] | Potency [7] | Potency [8] | Potency [9] | Potency [10] | Potency [11] | Potency [12] | Potency [13] | Potency [14] | Potency [15] | Potency [16] | Potency [17] | Potency [18] | Potency [19]
1 | CN1CCCN=C1COC(=O)C(O)(c1ccccc1)C1CCCCC1 (stereo not drawn) | inactive | inactive | inactive | inactive | inactive | inactive | inactive | inactive | inactive | inactive | inactive | 0.0116 µM (active) | inactive | inactive | inactive | inactive | inactive | – | –
2 | CCN(CC)C(C)CN1c2ccccc2Sc2ccccc21 (stereo not drawn) | inactive | inactive | inactive | inactive | inactive | inactive | inactive | inactive | – | – | inactive | – | inactive | inactive | inactive | inactive | inactive | inactive | inactive
3 | CCN(CCC#N)c1ccc(N=Nc2ccc([N+](=O)[O-])cc2)cc1 | inactive | inactive | inactive | inactive | inactive | inactive | inactive | inactive | inactive | inactive | inactive | inactive | inactive | inactive | inactive | inactive | – | – | inactive
4 | O=C1CCC(C2CCCCC2)CC1 | inactive | inactive | inactive | inactive | inactive | inactive | inactive | inactive | inactive | inactive | inactive | inactive | inactive | inactive | inactive | inactive | inactive | – | inactive
5 | CCn1cc(C(=O)O)c(=O)c2cc(F)c(N3CCNCC3)nc21 | inactive | inactive | inactive | inactive | inactive | inactive | inactive | inactive | – | – | – | – | – | inactive | – | inactive | inactive | inactive | inactive
6 | CN(C)CCC=C1c2ccccc2C=Cc2ccccc21 | inactive | inactive | inactive | inactive | inactive | inactive | inactive | inactive | inactive | 0.818 µM (active) | – | inactive | inactive | inactive | – | inactive | 33.5 µM (active) | – | inactive
7 | Cc1nc2ccccn2c(=O)c1CCN1CCC(C(=O)c2ccc(F)cc2)CC1 | inactive | inactive | inactive | inactive | inactive | inactive | – | inactive | inactive | inactive | inactive | inactive | inactive | – | – | inactive | 0.531 µM (active) | – | –
8 | CCCCCCCCN(C)CCCCCCCC | inactive | inactive | inactive | inactive | inactive | inactive | – | inactive | inactive | inactive | inactive | inactive | inactive | inactive | inactive | inactive | – | – | inactive
9 | Nc1ccc(S(=O)(=O)O)c(N)c1 | inactive | inactive | inactive | inactive | inactive | inactive | inactive | inactive | inactive | inactive | inactive | inactive | inactive | inactive | inactive | – | inactive | – | –
10 | COC(=O)/C=C\C(=O)O | inactive | inactive | inactive | inactive | inactive | inactive | – | inactive | inactive | inactive | inactive | inactive | inactive | inactive | inactive | inactive | inactive | inactive | inactive
11 | CCN(CC)c1ccc(N)cc1 | 22.3 µM (active) | 31.5 µM (active) | inactive | inactive | inactive | inactive | – | inactive | inactive | inactive | inactive | inactive | – | – | inactive | – | – | – | –
12 | C=CC(C)(O)CCCC(C)CCCC(C)CCCC(C)C (stereo not drawn) | inactive | inactive | inactive | inactive | inactive | inactive | – | inactive | – | – | inactive | inactive | inactive | inactive | inactive | inactive | inactive | inactive | inactive
13 | CCC(C)COC(=O)CC(C)C (stereo not drawn) | inactive | inactive | inactive | inactive | inactive | inactive | inactive | inactive | inactive | inactive | inactive | inactive | inactive | – | inactive | inactive | inactive | – | –
14 | Cc1c(C(=O)NCCO)[n+](=O)c2ccccc2n1[O-] | inactive | inactive | inactive | inactive | inactive | inactive | – | inactive | inactive | inactive | inactive | inactive | inactive | inactive | inactive | inactive | inactive | inactive | inactive

Source: PubChem BioAssay (Tox21)
